Compound activity (PubChem BioAssay)
Mcl1-Bid inh – Mcl-1/Bid binding inhibitors, primary screen, biochemical, TR-FRET, 1536-well | AID 1021, 2008 | Induced myeloid leukemia cell differentiation protein Mcl-1 (Homo sapiens), Q07820 | inhibition, % at 21.7 µM | 220,000 compounds, 0.97% hits | TR-FRET Mcl-1/Bid-Dy647 peptide binding;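 active means compounds that cut the binding signal by more than half at the single screening dose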;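 further: His-tagged Mcl-1 with europium anti-His antibody binding Bid BH3 peptide; 0% = Mcl-1 plus peptide wells and 100% = peptide-only wells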
Target sequence (Q07820 whole entry, looked up): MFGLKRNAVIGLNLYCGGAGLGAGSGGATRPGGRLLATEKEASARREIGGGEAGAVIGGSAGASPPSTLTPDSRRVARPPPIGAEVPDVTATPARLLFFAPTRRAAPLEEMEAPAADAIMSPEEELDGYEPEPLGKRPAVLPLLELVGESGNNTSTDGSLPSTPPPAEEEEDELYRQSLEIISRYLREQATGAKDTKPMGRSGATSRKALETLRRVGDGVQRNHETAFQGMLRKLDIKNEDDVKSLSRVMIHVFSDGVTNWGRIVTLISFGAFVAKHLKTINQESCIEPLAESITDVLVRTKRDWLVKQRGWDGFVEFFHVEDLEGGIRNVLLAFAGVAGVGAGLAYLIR
Bcl-xL primary – inhibitors of human Bcl-xL, primary screen, biochemical, fluorescence polarization, HTS; Bcl-2-like protein 1 (Homo sapiens), Q07817; GST-Bcl-xL / FITC-Bim BH3 peptide fluorescence polarization; inhibition, % at 10.9 µM; 320,000 compounds, 0.7% hits;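 active means inhibition above the mean of all tested compounds plus 3 SD, cutoff set per campaign, cut at about 30% in these data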;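 further: 0% = DMSO wells and 100% = unlabeled Bim-BH3 peptide competitor; inhibitors lower millipolarization by displacing the labeled peptide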
Target sequence (Q07817 whole entry, looked up): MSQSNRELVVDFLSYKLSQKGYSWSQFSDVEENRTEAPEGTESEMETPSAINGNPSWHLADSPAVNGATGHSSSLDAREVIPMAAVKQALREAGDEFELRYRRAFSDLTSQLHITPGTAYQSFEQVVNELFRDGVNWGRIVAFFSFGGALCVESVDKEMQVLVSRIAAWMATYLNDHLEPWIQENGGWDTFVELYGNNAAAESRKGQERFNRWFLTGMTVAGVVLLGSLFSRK
GLD-1 RNA inh – GLD-1/TGE RNA complex disruptors, primary screen, biochemical, fluorescence polarization | inhibition, % at 5.96 µM | purified GLD-1 + fluorescein TGE RNA | 320,000 compounds, 0.44% hits | AID 2280, 2010 | Female germline-specific tumor suppressor gld-1 (Caenorhabditis elegans), Q17339;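 active means percent inhibition above a per-plate cutoff, the plate mean of test compounds plus 3 SD, cut at about 30% in these data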;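 further: 0% = DMSO wells with GLD-1 and probe and 100% = wells lacking GLD-1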
Mcl1-Noxa inh – Mcl-1/Noxa binding inhibitors, primary screen, biochemical, TR-FRET, 1536-well; Induced myeloid leukemia cell differentiation protein Mcl-1 (Homo sapiens), Q07820; TR-FRET Mcl-1/Noxa peptide binding, 2 h; inhibition, % at 21.7 µM; 220,000 compounds, 1.5% hits; AID 1022, 2008;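 active means compounds that cut the protein-peptide binding signal by more than 50% relative to plate controls in a single-dose test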;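 further: His-tagged Mcl-1 with rhodamine Noxa BH3 peptide and terbium anti-His antibody; 0% = Mcl-1 plus Noxa peptide wells and 100% = peptide-only wells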
Bim-Mcl-1 – inhibitors of Bim peptide binding to Mcl-1, primary screen, biochemical, bead-based flow cytometry, multiplex. Bim peptide-Mcl-1 binding. inhibition, % at 10 µM. 190,000 compounds, 0.1% hits; in the data active means inhibition above about 40%;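 further: 0% = no compound tracer wells and 100% = peptide blocker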
MCL1 BIM primary – inhibitors of MCL1 binding to BIM-BH3, primary screen, biochemical, fluorescence polarization. GST-MCL1 / FITC-Bim-BH3 fluorescence polarization. AID 2057, 2009. inhibition, % at 10.9 µM. 320,000 compounds, 0.68% hits. Induced myeloid leukemia cell differentiation protein Mcl-1 (Homo sapiens), Q07820;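 active means inhibition above the mean inhibition of all tested compounds plus 3 SD, set per campaign, cut at about 40% in these data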;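 further: 0% = DMSO wells and 100% = unlabeled Bim-BH3 peptide control; higher means more loss of mP so more displacement of Bim peptide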
The depositor's hits bear a star; · = no result shown. Only some compounds are listed: those with a hit (about 2.3% of all), similar ones and a draw of the others.

SMILES	Mcl1-Bid inh	Bcl-xL primary	GLD-1 RNA inh	Mcl1-Noxa inh	Bim-Mcl-1	MCL1 BIM primary
CCCNC(=O)C1(CC2CC(c3ccccc3)=NO2)CCN(C(=O)C2(C)CC2)CC1 (centres undefined)	·	0	-1	·	·	-4
Cc1c(CCO)c(=O)[nH]n1S(=O)(=O)c1ccc(F)cc1	·	-4	3	·	·	-6
CCOc1ccc(NC(=S)N(CCOC)C2CCN(C(C)C)CC2)cc1	·	-1	-4	·	·	-2
O=C1CSC(=S)N1c1ccc(F)cc1	·	-7	-7	·	·	7
Nc1ccc(-c2ccc(N)c([N+](=O)[O-])c2)cc1[N+](=O)[O-]	15	3	-1	51*	2	10
O=C(N/N=C/c1sc2ccccc2c1O)c1cccc2ccccc12	-34	-20	-44	-13	-6	-40
COC(=O)c1ccc2c(=O)n(CCCCCC(=O)NCc3ccc4c(c3)OCO4)c(=O)[nH]c2c1	56*	6	4	-32	4	3
NS(=O)(=O)c1ccc(NC(=S)NC(=O)c2cccs2)cc1	-42	5	5	1	·	15
Cc1ccc(Cl)cc1N1CCN(C(=O)CSc2ccsc2[N+](=O)[O-])CC1	-16	9	-1	55*	-8	11
Cc1cc(/C=C2\SC(=S)N(C)C2=O)c(C)n1-c1ccc(O)cc1	-51	-18	-70	-8	·	-39
Brc1ccc(C2Nc3cccc4cccc(c34)N2)s1	-13	9	5	100*	0	5
O=C(c1ccc(NC(=S)NCc2ccco2)cc1)N1CCCCC1	-40	4	-9	1	-1	8
CCOc1ccc(-c2cccc(NC(=O)c3ccco3)c2)nn1	·	2	4	·	·	-9
CC(=O)NC(CC(=O)NC1CCCc2ccccc21)c1ccccc1 (centres undefined)	·	-4	8	·	·	-7
COc1cc(/C=N/Nc2ccccc2[N+](=O)[O-])cc(OC)c1O	-13	18	1	58*	2	26
CCOC(=O)Cc1csc(NC(=O)c2sc3nc4c(C)cc(C)cc4cc3c2N)n1	27	26	-8	64*	-4	-4
CCOC(=O)c1sc2nc3c(cc2c1N)COC(C(C)C)C3 (centres undefined)	-22	2	4	-6	0	-2
O=c1cc(O)c2sc(Nc3ccc(Cl)c(F)c3)nc2[nH]1	-180	-29	-15	51*	·	-40
COc1cccc(C2Nc3c(F)cc(Br)cc3C3C=CCC32)c1OC (centres undefined)	-11	3	3	-6	5	4
COc1ccc(C(=O)/C=C/C(=O)N(CC(=O)NC2CCCCC2)Cc2cccs2)c(O)c1	38	-2	5	43	-1	-5
CCCC1(C(=O)OCC)NC(c2cc(OC)c(OC)c(OC)c2)C2C(=O)N(CC)C(=O)C21 (centres undefined)	-19	7	0	8	81*	3
O=C(Cn1ccc(NC(=O)OCc2ccccc2)nc1=O)NCc1nc2ccccc2[nH]1	·	1	-1	·	·	-4
Cc1c(Cc2ccccc2)sc(NC(=O)/C=C/c2cccc3ccccc23)c1C(N)=O	-45	3	2	59*	-5	-5
Cc1cccc2cc(/C=N/NC(=O)c3ccncc3)c(Cl)nc12	-15	6	4	-3	·	9
CCN(CC)Cc1cc(O)c(CN(CC)CC)cc1O	-100	·	·	98*	0	·
SMILES	Mcl1-Bid inh	Bcl-xL primary	GLD-1 RNA inh	Mcl1-Noxa inh	Bim-Mcl-1	MCL1 BIM primary
N#C/C(C(=O)c1ccccc1)=C1/SC=C(N)N1c1ccccc1	15	·	·	55*	-3	·
O=C1N/C(=N\N=C\c2cccnc2)SC1Cc1ccc(SC(F)F)cc1 (centres undefined)	-11	2	0	-34	-2	6
CCCc1nnc(NC(=O)C2CCN(C(=O)C3CC(=O)N(c4ccc(C)cc4)C3)CC2)s1 (centres undefined)	·	3	-4	·	·	-2
COc1ccc2nc3ccccc3nc2c1N	-86	13	6	55*	·	11
COc1ccc(C)cc1NC(C)C(=O)NC(=O)NC1CCCCC1 (centres undefined)	·	-2	-2	·	·	-2
O=c1oc2cc(O)c(Cl)cc2c2ccccc12	-61	3	9	54*	-1	-2
O=C(COC(=O)c1ccccc1NS(=O)(=O)c1ccc(Cl)cc1)NCc1ccccc1	5	-2	1	6	-4	-5
CN(C(=O)C1CCC(=O)N(CCCN2CCCC2=O)C1)C(C1CC1)C1CC1 (centres undefined)	·	3	4	·	·	-3
C=C(CCC(=O)c1ccccc1)C(=O)c1ccccc1	11	85*	14	22	-3	7
COc1ccccc1NC(=O)COc1cc(Br)c(CNCCCN2CCOCC2)cc1OC	89*	-3	0	43	2	1
COc1ccccc1-c1cc(C(=O)O)c2c(=O)n(C)c(=O)n(Cc3ccccc3)c2n1	·	-2	4	·	·	2
Cc1ccc(C(=O)N/N=C\c2ccc(-c3ccc(Cl)cc3)o2)cn1	9	2	-1	15	·	-3
C(=N\Nc1nc2ccccc2s1)/c1ccccn1	-95	32*	-3	-82	·	34
Cc1ccc2[nH]cc(S(=O)(=O)c3ccc(F)cc3)c(=O)c2c1	·	1	-5	·	·	-2
CCOC(=O)Cc1csc(SCC(=O)Nc2sc3c(c2C(N)=O)CCC3)n1	-39	14	-15	71*	-1	39
Cc1c(C(=O)OCC(=O)N2CCCCC2C)oc2ccccc12 (centres undefined)	·	-7	-7	·	·	1
CCC(C(=O)NCCc1ccc(OC)c(OC)c1)n1nc(C)n2c(cc3occc32)c1=O (centres undefined)	·	9	2	·	·	-6
Cc1cc(C(=O)N/N=C/c2cccc([N+](=O)[O-])c2O)n[nH]1	-80	5	-3	36	-8	16
N#Cc1c2ccc(O)cc2n2ccccc12	-12	45*	13	43	11	44*
O=C(Nc1nccs1)C1CC(=O)N(CCc2ccc(F)cc2)C1 (centres undefined)	·	4	0	·	·	15
CCOc1ccc(/C=C/C(=O)Nc2ccc(N3CCOCC3)cc2)cc1	101*	-5	3	-5	0	-6
O=C(O)C1CN(c2nc(Cl)ccc2[N+](=O)[O-])C1	-26	3	4	14	0	4
